Experimental data: PubChem BioAssay (Tox21)
Inconclusive results are not listed. Entries that show only a call come without a potency. Active and inactive are the calls of the source. Calls follow the shape of the dose curve; as a rule, active = well fitted activation curve with a large enough effect in the repeat runs; inconclusive = weak or mixed curves; inactive = flat fitted curve, though single readings scatter.

Assay: A CellTox Green Cytotoxicity Assay to monitor cytotoxicity in HEK293 cells - 24 hour (AID 1224875); also: nearly all actives have a fitted effect of over 45% in size
Conditions: CellTox Green fluorescence; series mostly up to 76.8 µM
From the text: National Center for Advancing Translational Sciences [NCATS]
NIH Chemical Genomics Center [NCGC]
U.S. Environmental Protection Agency [EPA]
National Institutes of Environmental Health Sciences [NIEHS]
National Toxicology Program [NTP]
Cell-based models are critical for drug discovery. Determining the natural cytotoxic effects resulting from test compounds is an essential research activity. A CellTox Green Cytotoxicity Assay to monitor cytotoxicity in real time of continues cell culture during 40 hours of the compound treatment was used to screen Tox21 10K library compounds in Hek293 cells. CellTox Green Cytotoxicity Assay is a nonlytic, homogeneous, biofluorescent method to measure cytotoxicity in cell culture after experimental manipulation. The assay system uses a proprietary asymmetric cyanine dye that is excluded from viable cells but preferentially stains the dead cell's DNA. […] Viable cells produce no appreciable increases in fluorescence. Therefore, the fluorescence signal produced by the binding interaction with dead cell DNA is proportional to cytotoxicity.
The mixture of Hek293 cell suspension and reagents were dispensed at 600cells/6 ul/well in 1536-well tissue culture treated black solid bottom plates using a Multidrop dispenser. After the assay plates were incubated at a 37 C/5% CO2 incubator for 5 hours, 23 nL of compounds dissolved in DMSO, positive and negative controls was transferred to the assay plate by a pintool work station. The plates were incubated at 37 C for 40 hours. The fluorescence intensity were measured at 0h, 8h, 16h, 24h, 32h and 40h time points using ViewLux plate reader during compound treatment.
Potency is read from the fitted curve at half-maximal effect.

Row | Structure (SMILES) | Potency | activity change
1 | CCCC(=O)OCCc1ccccc1 | 43.6 µM (active) | 
2 | CC(C)=CCNc1ncnc2c1ncn2[C@@H]1O[C@H](CO)[C@@H](O)[C@H]1O | inactive | 
3 | C[C@@H](O)[C@H](N)C(=O)O |  | -4.79% [at 15.8 µM, hits give high values] (inactive)
4 | OC12N=C(c3ccccc3)SC1Cc1cc(Cl)ccc12 (stereo not given) | inactive | 
5 | CC[N+](CC)(CC)CCOC(=O)C(C1CCCC1)C1CCCC1 | inactive | 
6 | CCC(CC)C(C)CCOC(C)=O (stereo not given) | inactive | 
7 | Cc1ccc(C(C)C)cc2c(C)ccc1-2 | inactive | 
8 | CCOC(=O)Cn1cccc1-c1nc(-c2ccc(OC)cc2)c(-c2ccc(OC)cc2)s1 | inactive | 
9 | COCCOc1cc2cc(C(=O)NC3CCN(C(C)C)CC3)n(CC(=O)Nc3ccc(Cl)cn3)c2cn1 | inactive | 
10 | Fc1ccc(C(c2ccc(F)cc2)N2CCNCC2)cc1 | inactive | 
11 | CC(C)CCOC(=O)/C=C/c1ccccc1 | inactive | 
12 | CN(C)Cc1ccccc1O | inactive | 
13 | C#Cc1ccc(-c2ccccc2F)cc1 | inactive | 
14 | Nc1ccc(Oc2ccc(Cl)cc2)cc1 | inactive | 
15 | c1ccc(C(O[C@@H]2CCCN(CCc3ccc4c(c3)OCO4)C2)c2ccccc2)cc1 | inactive | 
16 | O=C(O)CCN(C1(C(=O)NO)CCCC1)S(=O)(=O)c1ccc(Oc2ccc(F)cc2)cc1 | inactive | 
17 | CC(=O)OCC=C(C)C | inactive | 
18 | CN1CCN(Cc2cc(-c3ccc4[nH]c(=O)oc4c3)co2)[C@@H](c2ccc(F)cc2)C1 | inactive | 
19 | CC(C)(C)CC(C)(C)c1ccc(Nc2ccc(C(C)(C)CC(C)(C)C)cc2)cc1 |  | 4.29% [at 6.97 µM, hits give high values] (inactive)
20 | CNC(=O)c1ccccc1Sc1ccc2c(/C=C/c3ccccn3)n[nH]c2c1 | inactive | 

Row | Structure (SMILES) | Potency | activity change
21 | CCc1oc2ccccc2c1C(=O)c1cc(I)c(O)c(I)c1 | inactive | 
22 | OCC(F)(F)F | inactive | 
23 | C=CCCC(=O)/C=C/C1C(C)=CCCC1(C)C (stereo not given) | 34.7 µM (active) | 
24 | CC(C(=O)O)c1ccc2c(c1)[nH]c1ccc(Cl)cc12 (stereo not given) | inactive | 
25 | CC1=Nc2ccccc2C1(C)C | inactive | 
26 | O[C@@H]([C@H](O)[C@H](O)CBr)[C@H](O)CBr | inactive | 
27 | CCC(=O)OC(=O)CC | inactive | 
28 | CN1CCN2c3ccccc3Cc3ccccc3C2C1 (stereo not given) | inactive | 
29 | O=S(=O)(O)c1ccc(N=Nc2c(O)ccc3ccccc23)cc1 | inactive | 
30 | CC(CCc1ccccc1)NCC(O)c1ccc(O)c(C(N)=O)c1 (stereo not given) | inactive | 
31 | Nc1ccc(C(=O)O)c(O)c1 | inactive | 
32 | S=C([S-])NCCNC(=S)[S-].S=C([S-])NCCNC(=S)[S-].[Mn+2].[Zn+2] | inactive | 
33 | Cc1c(C)c2c(c(C)c1OC(=O)c1cccnc1)CC[C@@](C)(CCC[C@H](C)CCC[C@H](C)CCCC(C)C)O2 | inactive | 
34 | Cc1cccc2cccnc12 | inactive | 
35 | CC(=O)CC(=O)Nc1ccc(S(=O)(=O)O)cc1 | inactive | 
36 | CCCCCCC1CCCC(=O)O1 (stereo not given) | inactive | 
37 | O=C(O)c1cccc(C(F)(F)F)c1 | inactive | 
38 | CC(C)(C)NSc1nc2ccccc2s1 | inactive | 
39 | O=C1CCc2cc(OCCCCc3nnnn3C3CCCCC3)ccc2N1 | inactive | 
40 | OC/C=C/CO | inactive | 
